Reference: PubChem BioAssay (NCI)
Compounds without any hit were thinned out: in the full panel of roughly 79,000, 15% have a hit. Active and inactive are the calls of the source. Cut-off read from the data, not from the text of the source: active = growth inhibition above about 70%; inactive = the rest.

Tests used:
[1] = NCI Yeast Anticancer Drug Screen. Data for the rad52 strain (AID 147);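 note: 0% = growth of vehicle-treated control cultures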; conditions: S. cerevisiae rad52 mutant growth inhibition, stronger effect = higher value
Procedure, shortened: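 Genetically altered yeast (DNA damage repair defect) treated with compound; inhibition calculated relative to vehicle.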

[2] = NCI Yeast Anticancer Drug Screen. Data for the wt1 strain (AID 149);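 note: 0% = growth of vehicle-treated wt1 cultures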; conditions: S. cerevisiae wt1 strain (SPY 50644) growth inhibition, stronger effect = higher value
Procedure, shortened: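 Each compound is tested on wt1 yeast and the loss of growth versus vehicle gives the inhibition value.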

[3] = NCI Yeast Anticancer Drug Screen. Data for the rad50EPP+ strain (AID 151);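 note: 0% = growth of vehicle-treated control cultures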; conditions: S. cerevisiae rad50 mutant strain, stronger effect = higher value
Procedure, shortened: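 Strain rad50EPP+; compound exposure; % growth inhibition vs vehicle.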

[4] = NCI Yeast Anticancer Drug Screen. Data for the mgt1 strain (AID 153); conditions: S. cerevisiae mgt1 mutant growth inhibition, stronger effect = higher value
Procedure, shortened: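 Read-out: yeast growth inhibition vs vehicle control. Strain mgt1, drawn from a panel altered in DNA damage repair or cell cycle control.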

[5] = NCI Yeast Anticancer Drug Screen. Data for the rad50 strain (AID 155);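 note: 0% = growth of vehicle-only cultures of the same strain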; conditions: S. cerevisiae rad50 strain growth inhibition, stronger effect = higher value
Procedure, shortened: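 Vehicle-treated cultures provide the reference for the growth inhibition reported for compound-exposed, repair-deficient yeast.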

[6] = NCI Yeast Anticancer Drug Screen. Data for the mec2-1 strain (AID 157); conditions: S. cerevisiae mec2-1 strain, stronger effect = higher value
Procedure, shortened: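 Cells of the genetically defined mec2-1 yeast strain are incubated with test compound. Inhibition of growth is calculated against vehicle-treated controls.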

[7] = NCI Yeast Anticancer Drug Screen. Data for the rad14 strain (AID 159);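 note: 0% = growth of vehicle-treated control cultures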; conditions: S. cerevisiae rad14 strain growth inhibition, stronger effect = higher value
Procedure, shortened: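 Inhibition of growth is reported for a repair-deficient yeast mutant following compound treatment, calculated relative to cultures that received vehicle.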

[8] = NCI Yeast Anticancer Drug Screen. Data for the sgs1 mgt1 strain (AID 161);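 note: 0% = growth of cultures given vehicle only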; conditions: S. cerevisiae sgs1 mgt1 strain, stronger effect = higher value
Procedure, shortened: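 Read-out: growth inhibition vs vehicle controls. Cells: mutant yeast strain deficient in DNA damage repair.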

[9] = NCI Yeast Anticancer Drug Screen. Data for the CLN2oe strain (AID 163);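 note: 0% = growth of vehicle-only control cultures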; conditions: S. cerevisiae CLN2oe strain, stronger effect = higher value
Procedure, shortened: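 Strain altered in cell-cycle control, incubated with compound; growth compared to solvent-treated controls.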

[10] = NCI Yeast Anticancer Drug Screen. Data for the cln2 rad14 strain (AID 165);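 note: 0% = growth equal to vehicle treated cultures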; conditions: S. cerevisiae cln2 rad14 strain, stronger effect = higher value
Procedure, shortened: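 The screen exposed genetically defined yeast (cln2 rad14) to test compounds and scored growth inhibition relative to vehicle-treated controls.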

[11] = NCI Yeast Anticancer Drug Screen. Data for the wt2 strain (AID 169); conditions: S. cerevisiae wt2 strain growth inhibition, stronger effect = higher value
Procedure, shortened: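 Steps: yeast strain treated with compound; growth recorded; inhibition calculated relative to cultures given vehicle alone.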

[12] = NCI Yeast Anticancer Drug Screen. Data for the mlh1 strain (AID 171);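 note: 0% = growth of vehicle-treated control cultures of the same strain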; conditions: S. cerevisiae mlh1 strain growth inhibition, stronger effect = higher value
Procedure, shortened: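 Yeast screen: mutant strain plus compound, growth scored against vehicle control wells.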

[13] = NCI Yeast Anticancer Drug Screen. Data for the sgs1 strain (AID 173);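 note: 0% = growth of vehicle-only control cultures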; conditions: S. cerevisiae sgs1 mutant, stronger effect = higher value
Procedure, shortened: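 Inhibition of yeast growth served as the measure. The mutant strain was treated with each compound, and growth was normalised to cultures receiving vehicle alone.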

[14] = NCI Yeast Anticancer Drug Screen. Data for the mlh1 rad18 strain (AID 175); conditions: S. cerevisiae mlh1 rad18 strain growth inhibition, stronger effect = higher value
Procedure, shortened: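 Compound-treated yeast growth, normalised to vehicle controls. Strain bears defined DNA repair mutations.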

[15] = NCI Yeast Anticancer Drug Screen. Data for the rad18 strain (AID 177); conditions: S. cerevisiae rad18 mutant growth inhibition, stronger effect = higher value
Procedure, shortened: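 Inhibition values reflect reduced yeast growth compared with vehicle-treated controls, using a strain engineered with a DNA damage repair defect.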

[16] = NCI Yeast Anticancer Drug Screen. Data for the bub3 strain (AID 167); conditions: S. cerevisiae bub3 mutant strain, stronger effect = higher value
Procedure, shortened: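 Mutant yeast screening strain plus compound; vehicle-treated cultures serve as the 0% inhibition reference.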

[17] = at 5.0 µM (retest, dose inferred, filed as 0.5)
[18] = at 50.0 µM (retest, dose inferred, filed as 5.0)

Measured: growth inhibition

C/C(=N\Sc1ccccc1)c1ccccc1O
active: [1]; at 100.0 µM 85% | [3]; at 100.0 µM 91% | [5]; [18] 71% | [5]; at 50.0 µM 79% | [5]; at 100.0 µM 90% | [12]; at 100.0 µM 79% | [13]; at 100.0 µM 91% | [14]; at 50.0 µM 94.2% | [15]; at 100.0 µM 90%
inactive: [1]; at 1.2 µM 1% | [1]; at 3.7 µM 4% | [1]; at 11.0 µM 2% | [1]; at 33.0 µM 21% | [2]; at 1.2 µM -3% | [2]; at 3.7 µM -4% | [2]; at 11.0 µM -4% | [2]; at 33.0 µM 4% | [2]; at 100.0 µM 64% | [3]; at 1.2 µM 3% | [3]; at 3.7 µM 5% | [3]; at 11.0 µM 9% | [3]; at 33.0 µM 35% | [4]; at 1.2 µM 2% | [4]; at 3.7 µM -2% | [4]; at 11.0 µM -1% | [4]; at 33.0 µM 8% | [4]; at 100.0 µM 62% | [5]; at 1.2 µM -3% | [5]; at 3.7 µM -4% | [5]; [17] -144% | [5]; at 11.0 µM 7% | [5]; at 33.0 µM 16% | [6]; at 1.2 µM -1% | [6]; at 3.7 µM 2% | [6]; [17] -48% | [6]; at 11.0 µM -11% | [6]; at 33.0 µM -1% | [6]; [18] -4% | [6]; at 50.0 µM 51.5% | [6]; at 100.0 µM 62% | [7]; at 1.2 µM -4% | [7]; at 3.7 µM -9% | [7]; at 11.0 µM -5% | [7]; at 33.0 µM 9% | [7]; at 100.0 µM 63% | [8]; [17] -63% | [8]; [18] 49% | [8]; at 50.0 µM 33.5% | [9]; at 1.2 µM 2% | [9]; at 3.7 µM -1% | [9]; at 11.0 µM 2% | [9]; at 33.0 µM 1% | [9]; at 100.0 µM 39% | [10]; [17] -59% | [10]; [18] -38% | [10]; at 50.0 µM 11.5% | [11]; at 1.2 µM 1% | [11]; at 3.7 µM 2% | [11]; at 11.0 µM 1% | [11]; at 33.0 µM 0% | [11]; at 100.0 µM 62% | [12]; at 1.2 µM 2% | [12]; at 3.7 µM 3% | [12]; at 11.0 µM -2% | [12]; at 33.0 µM 13% | [13]; at 1.2 µM 1% | [13]; at 3.7 µM 4% | [13]; at 11.0 µM 10% | [13]; at 33.0 µM 35% | [14]; [17] -115% | [14]; [18] 59% | [15]; at 1.2 µM -2% | [15]; at 3.7 µM 0% | [15]; at 11.0 µM 4% | [15]; at 33.0 µM 21%

COc1cc(C(=O)C=O)cc(OC)c1OC
inactive: [1]; at 1.2 µM 1% | [1]; at 3.7 µM 3% | [1]; at 11.0 µM 1% | [1]; at 33.0 µM 0% | [2]; at 1.2 µM -3% | [2]; at 3.7 µM -4% | [2]; at 11.0 µM -7% | [2]; at 33.0 µM -5% | [2]; at 100.0 µM 61% | [3]; at 1.2 µM 1% | [3]; at 3.7 µM 5% | [3]; at 11.0 µM 6% | [3]; at 33.0 µM 16% | [3]; at 100.0 µM 58% | [4]; at 1.2 µM 1% | [4]; at 3.7 µM -3% | [4]; at 11.0 µM -4% | [4]; at 33.0 µM 14% | [5]; at 1.2 µM 0% | [5]; at 3.7 µM -5% | [5]; [17] -156% | [5]; at 11.0 µM 9% | [5]; at 33.0 µM 19% | [5]; [18] 44% | [5]; at 50.0 µM 44.3% | [6]; at 1.2 µM 1% | [6]; at 3.7 µM -1% | [6]; [17] -53% | [6]; at 11.0 µM 6% | [6]; at 33.0 µM -4% | [6]; [18] 3% | [6]; at 50.0 µM 57% | [7]; at 1.2 µM -3% | [7]; at 3.7 µM -7% | [7]; at 11.0 µM -5% | [7]; at 33.0 µM 9% | [8]; [17] -67% | [8]; [18] 60% | [9]; at 1.2 µM 0% | [9]; at 3.7 µM -5% | [9]; at 11.0 µM -7% | [9]; at 33.0 µM 6% | [10]; [17] -65% | [10]; [18] 8% | [10]; at 50.0 µM 37.5% | [16]; at 1.2 µM -6% | [16]; at 3.7 µM -6% | [16]; [17] -66% | [16]; at 11.0 µM -8% | [16]; at 33.0 µM -8% | [16]; [18] 33% | [16]; at 50.0 µM 31.9% | [11]; at 1.2 µM 2% | [11]; at 3.7 µM 1% | [11]; at 11.0 µM 0% | [11]; at 33.0 µM 0% | [13]; at 1.2 µM 1% | [13]; at 3.7 µM 4% | [13]; at 11.0 µM 3% | [13]; at 33.0 µM 31% | [14]; [17] -129% | [14]; [18] 52% | [14]; at 50.0 µM 67.4% | [15]; at 1.2 µM 0% | [15]; at 3.7 µM -2% | [15]; at 11.0 µM -2% | [15]; at 33.0 µM 5%
active: [1]; at 100.0 µM 86% | [4]; at 100.0 µM 94% | [5]; at 100.0 µM 91% | [6]; at 100.0 µM 90% | [7]; at 100.0 µM 95% | [8]; at 50.0 µM 73% | [9]; at 100.0 µM 85% | [16]; at 100.0 µM 87% | [11]; at 100.0 µM 88% | [13]; at 100.0 µM 97% | [15]; at 100.0 µM 91%
